Test results: PubChem BioAssay (NCATS)
Values joined by “and” are separate entries in the source; they are usually repeats but may differ in a detail not shown here. Identical values can stand only once. Results filed as inconclusive are left out. A number with no mark means an inactive call. Active and inactive are the calls of the source. Calls come from the whole dose curve; as a rule, active = well fitted cell-killing curve with a large enough effect; inconclusive = small, poorly fitted or top-dose-only effect; inactive = flat fitted curve, though single readings scatter.

assay: Cell Viability - LYMP2-015 (AID 971); details: LYMP2-015 lymphoblastoid cell viability; series mostly up to 92.2 µM; activity change, negative = lower viability: at the top concentration;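 for activity change, negative = lower viability: 0% = DMSO only and full effect = 92 µM tetraoctylammonium bromide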
Procedure, shortened: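 AC50 values reflect Hill-model fits of ATP-based luminescence (CellTiter-Glo) from a human lymphoblastoid line, 2500 cells/well, treated 24 hr at 37 C.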
Note: nearly all actives have a fitted effect of over 55% in size.
Potency is the fitted concentration of half-maximal effect.

Structure (SMILES)	Potency	activity change, negative = lower viability [%]
O=C(O)C(Cl)(Cl)Cl	inactive	–
O=C1CCO1	–	2.78
O=C1C=CC(=O)C=C1	31.6 µM (active)	–
COC1=CC(=O)O[C@@H](/C=C/c2ccccc2)C1	–	-24.2
COc1ccc2c(c1OC)C(=O)OC2C1c2cc3c(cc2CCN1C)OCO3 (centres undefined)	–	11.5
[Cl-].[Cl-].[Hg+2]	12.6 µM (active)	–
CC(C)Nc1ccc(Nc2ccccc2)cc1	25.1 µM (active)	–
O=C1C2CC=CCC2C(=O)N1SC(Cl)(Cl)Cl (centres undefined)	3.98 µM (active)	–
C[C@]12CCC(=O)C[C@@H]1CC[C@@H]1[C@@H]2CC[C@]2(C)[C@@H](O)CC[C@@H]12	–	-6.66
C=CCN=C=S	–	-9.05
[O]=[Cr](=[O])([OH])[O][Cr](=[O])(=[O])[OH]	10 µM (active)	–
[O]=[Cd]	–	-11.3
O=C/C=C/c1ccccc1	inactive	–
Oc1cc(Cl)c(Cl)cc1Cl	–	-13.7
S=C=S	–	-2.96
ClCC1CO1 (centres undefined)	–	-14.1
CCOC(=O)c1ccccc1C(=O)OCC	inactive	–
CCCCCCCCOC(=O)c1ccccc1C(=O)OCCCCCCCC	–	-18.4
CC(C)(C)c1cc(O)ccc1O	50.1 µM (active)	–
O=[N+]([O-])c1ccccc1	–	-15.4
Clc1ccccc1Cl	–	-11.6
ClC=C(Cl)Cl	–	2.78
ClC(Cl)(Cl)Cl	inactive	–
C[C@H]1CCC[C@H](O)CCCCCc2cc(O)cc(O)c2C(=O)O1	–	-6.12
O=CC=O	–	-12.7
CCCCCl	–	-11.7
O=Cc1ccco1	–	-2.34
NNC(N)=O	–	5.28
CC(C)CCON=O	–	-13.2

assay: Cell Viability - LYMP2-017 (AID 972); details: LYMP2-017 lymphoblastoid cell viability; series mostly up to 92.2 µM; activity change, negative = cytotoxicity: at the top concentration;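 note: cells exposed to compound for 24 hours at 37 °C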; for activity change, negative = cytotoxicity: % is set by controls: 0 for no effect and ±100 for the full control effect
Procedure, shortened: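 In this qHTS format, lymphoblastoid cells in complete medium receive test compound for a day at 37 C before ATP content is quantified by luciferase luminescence. Reported AC50 figures come from standard Hill-equation curve fitting.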

Structure (SMILES)	Potency	activity change, negative = cytotoxicity [%]
O=C(O)C(Cl)(Cl)Cl	inactive	–
C[C@H]1CC[C@@H]2[C@@H](C)[C@H]3[C@H](C[C@H]4[C@@H]5CC=C6CC(O[C@@H]7O[C@H](CO)[C@H](O)[C@H](O[C@@H]8O[C@H](CO)[C@@H](O)[C@H](O)[C@H]8O)[C@H]7O[C@H]7O[C@@H](C)[C@H](O)[C@@H](O)[C@H]7O)CC[C@]6(C)[C@H]5CC[C@]34C)N2C1 (some centres undefined)	50.1 µM (active)	–
O=C1CCO1	–	5.33
O=C1C=CC(=O)C=C1	50.1 µM (active)	–
COC1=CC(=O)O[C@@H](/C=C/c2ccccc2)C1	–	-13.6
COc1ccc2c(c1OC)C(=O)OC2C1c2cc3c(cc2CCN1C)OCO3 (centres undefined)	–	-8.24
[Cl-].[Cl-].[Hg+2]	1 µM (active)	–
CC(C)Nc1ccc(Nc2ccccc2)cc1	25.1 µM (active)	–
O=C1C2CC=CCC2C(=O)N1SC(Cl)(Cl)Cl (centres undefined)	3.16 µM (active) and 5.01 µM (active)	–
C[C@]12CCC(=O)C[C@@H]1CC[C@@H]1[C@@H]2CC[C@]2(C)[C@@H](O)CC[C@@H]12	–	-9.64
C=CCN=C=S	–	-11.2
[O]=[Cr](=[O])([OH])[O][Cr](=[O])(=[O])[OH]	12.6 µM (active)	–
[O]=[Cd]	–	-2.56
O=C/C=C/c1ccccc1	inactive	–
Oc1cc(Cl)c(Cl)cc1Cl	–	-7.03
S=C=S	–	7.11
ClCC1CO1 (centres undefined)	–	-16.5
CCOC(=O)c1ccccc1C(=O)OCC	inactive	–
CCCCCCCCOC(=O)c1ccccc1C(=O)OCCCCCCCC	–	-0.432
CC(C)(C)c1cc(O)ccc1O	50.1 µM (active)	–
O=[N+]([O-])c1ccccc1	–	-6.66
Clc1ccccc1Cl	–	0.415
ClC=C(Cl)Cl	–	1.92
ClC(Cl)(Cl)Cl	inactive	–
C[C@H]1CCC[C@H](O)CCCCCc2cc(O)cc(O)c2C(=O)O1	–	-0.423
O=CC=O	–	-7.25
CCCCCl	–	-7.3
O=Cc1ccco1	–	-11
NNC(N)=O	–	0.909
CC(C)CCON=O	–	-11.4

assay: Cell Viability - LYMP2-021 (AID 974); details: LYMP2-021 lymphoblastoid cells viability; series mostly up to 92.2 µM; activity change, negative = cytotoxicity: at the top concentration;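 note: compound exposure lasts 24 hours at 37 °C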; for activity change, negative = cytotoxicity: % is set by controls: 0 for no effect and ±100 for the full control effect
Procedure, shortened: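 In qHTS format, compounds are tested against 2500 lymphoblastoid cells per well for 24 h; viable cell number is inferred from ATP-driven luciferase light, and Hill-equation fitting yields AC50 values.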

Structure (SMILES)	Potency	activity change, negative = cytotoxicity [%]
O=C(O)C(Cl)(Cl)Cl	inactive	–
C[C@H]1CC[C@@H]2[C@@H](C)[C@H]3[C@H](C[C@H]4[C@@H]5CC=C6CC(O[C@@H]7O[C@H](CO)[C@H](O)[C@H](O[C@@H]8O[C@H](CO)[C@@H](O)[C@H](O)[C@H]8O)[C@H]7O[C@H]7O[C@@H](C)[C@H](O)[C@@H](O)[C@H]7O)CC[C@]6(C)[C@H]5CC[C@]34C)N2C1 (some centres undefined)	50.1 µM (active)	–
O=C1CCO1	–	-4.38
O=C1C=CC(=O)C=C1	31.6 µM (active)	–
COC1=CC(=O)O[C@@H](/C=C/c2ccccc2)C1	–	-4.7
COc1ccc2c(c1OC)C(=O)OC2C1c2cc3c(cc2CCN1C)OCO3 (centres undefined)	–	3.33
[Cl-].[Cl-].[Hg+2]	1.58 µM (active)	–
CC(C)Nc1ccc(Nc2ccccc2)cc1	25.1 µM (active)	–
O=C1C2CC=CCC2C(=O)N1SC(Cl)(Cl)Cl (centres undefined)	3.98 µM (active) and 5.01 µM (active)	–
C[C@]12CCC(=O)C[C@@H]1CC[C@@H]1[C@@H]2CC[C@]2(C)[C@@H](O)CC[C@@H]12	–	-10.9
C=CCN=C=S	–	-5.69
[O]=[Cr](=[O])([OH])[O][Cr](=[O])(=[O])[OH]	12.6 µM (active) and 10 µM (active)	–
[O]=[Cd]	–	3.03
O=C/C=C/c1ccccc1	inactive	–
Oc1cc(Cl)c(Cl)cc1Cl	–	-18.8
S=C=S	–	-2.14
ClCC1CO1 (centres undefined)	–	-23.7
CCOC(=O)c1ccccc1C(=O)OCC	inactive	–
CCCCCCCCOC(=O)c1ccccc1C(=O)OCCCCCCCC	–	-9.22
CC(C)(C)c1cc(O)ccc1O	50.1 µM (active)	–
O=[N+]([O-])c1ccccc1	–	-0.918
Clc1ccccc1Cl	–	-5.24
ClC=C(Cl)Cl	–	-5.36
ClC(Cl)(Cl)Cl	inactive	–
C[C@H]1CCC[C@H](O)CCCCCc2cc(O)cc(O)c2C(=O)O1	–	-5.6
O=CC=O	–	-8.55
CCCCCl	–	1.28
O=Cc1ccco1	–	1.8
NNC(N)=O	–	-4.57
CC(C)CCON=O	–	2.94
